# FBPA coupling cs: inhibits coupling enzyme system, counter-screen for aldolase hits; coupling enzyme system counterscreen, AmpLite Red fluorescence; activity change, negative = inhibition, % at 58.2 µM, hits read low; 290,000 tested, 0.67% active; in the data active = activity change below about -30%
#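 Coupling enzymes only (glyceraldehyde-3-phosphate) + compound, at 57.5 uM final, 10 min RT; add substrate/coupling/AmpLite Red mix, 20 min RT; fluorescence ex 525/em 598 nm. Actives flag coupling-system interference.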
# Tau fluor counter: counter-screen for tau fibril formation inhibitors; tau K18 P301L Alexa594 fluorescence, heparin fibrillization; Potency, µM (highest dose often 57.7 µM); 280,000 tested, 0.93% active; AID 1463; also: nearly all actives have a fitted effect of over 55% in size
#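 Human K18 P301L tau (15 uM unlabeled plus 0.24 uM Alexa 594-labeled, final) in 100 mM sodium acetate pH 7 was mixed with compound and 20 uM heparin and incubated 6 hr at 37 C.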
# Sfp inh: Sfp phosphopantetheinyl transferase inhibition. Q9F4F7. Biochemical Sfp PPTase activity, qHTS. Potency, µM, usual class: inhibitors. 310,000 tested, 3.5% active;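 also: the enzyme is Sfp with the accession as filed and its product quenches rhodamine fluorescence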
#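 Step 1, compound plus 15 nM Sfp-PPTase, 15 min, room temperature. Step 2, add rhodamine-CoA (5 uM) and BHQ-2-YbbR (12.5 uM). Step 3, read 525/598 nm fluorescence at 0 and 30 min.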
# Tau fibril ThT: tau fibrillization inhibition (ThT binding). Potency, µM (top dose mostly 57.4 µM), usual class: inhibitors. 270,000 tested, 2.1% active. P10636. recombinant tau K18 P301L (four-repeat tau fragment), heparin-induced fibrillization, ThT fluorescence; also: nearly all actives have a fitted effect of over 55% in size
# Target sequence (P10636 561-689 P618L limits assumed): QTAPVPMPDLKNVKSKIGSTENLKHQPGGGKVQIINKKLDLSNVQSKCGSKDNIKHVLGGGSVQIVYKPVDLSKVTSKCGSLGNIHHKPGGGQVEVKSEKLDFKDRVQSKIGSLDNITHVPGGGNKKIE
#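 Tau K18 P301L fragment (15 uM unlabeled plus 0.24 uM Alexa 594-labeled) in 100 mM sodium acetate pH 7 with compound, fibrillization induced by 20 uM heparin for 6 hr at 37 C. Thioflavin T (30 uM) added, fluorescence read after 1 hr (ex 450, em 510 nm).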
# KDM4E inh: inhibitors of human JMJD2E histone demethylase; B2RXH2; 230,000 tested, 1.6% active; JMJD2E catalytic domain, FDH-coupled NADH fluorescence (FDH is formaldehyde dehydrogenase); Potency, µM (titrated, usually from 57.1 µM), usual class: inhibitors; active = well fitted inhibition curve with a large enough effect, not every such curve was filed as active; inconclusive = small, poorly fitted or top-dose-only effect, or another doubt; inactive = no such curve, though single readings can be large or run the other way; also: nearly all actives have a fitted effect of over 50% in size
# Target sequence (B2RXH2 1-337 limits assumed): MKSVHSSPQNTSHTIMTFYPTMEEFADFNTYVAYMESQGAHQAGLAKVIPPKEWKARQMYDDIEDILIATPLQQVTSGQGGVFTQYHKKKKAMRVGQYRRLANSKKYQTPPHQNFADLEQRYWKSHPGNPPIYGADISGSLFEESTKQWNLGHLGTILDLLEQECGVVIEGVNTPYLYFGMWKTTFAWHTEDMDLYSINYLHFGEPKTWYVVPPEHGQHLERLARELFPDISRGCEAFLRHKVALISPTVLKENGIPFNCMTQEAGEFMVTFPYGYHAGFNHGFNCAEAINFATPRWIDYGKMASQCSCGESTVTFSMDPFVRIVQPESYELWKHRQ
# Tau FP inhib: tau fibrillization inhibition (FP); P10636; K18 P301L tau heparin fibrillization, Alexa594 FP, 6 h; Potency, µM (series often up to 57.7 µM), actives largely listed as inhibitors; 280,000 tested, 0.39% active; AID 1468; also: nearly all actives have a fitted effect of over 55% in size
#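 Recombinant K18 P301L […], labeled with Alexa 594 at 0.24 uM over 15 uM unlabeled; heparin inducer 20 uM final; 37 C, 6 hr; FP endpoint.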
# Numbers stand for hits; - = inactive; ? = inconclusive; . = no result shown; [ ] = dose if it differs, or a comment. An excerpt weighted towards active compounds, which were near 5.3% of everything screened. Unless noted, calls follow the shape of the dose curve; as a rule, active = well fitted curve in the direction sought with a large enough effect; inconclusive = small, poorly fitted or top-dose-only effect, or another doubt; inactive = no such curve, though single readings can be large; an effect the other way counts as inactive or inconclusive.
SMILES,FBPA coupling cs,Tau fluor counter,Sfp inh,Tau fibril ThT,KDM4E inh,Tau FP inhib
Nc1c(N=Nc2ccc(-c3ccc(N=Nc4cc(S(=O)(=O)O)c5ccccc5c4N)cc3)cc2)cc(S(=O)(=O)O)c2ccccc12,-,-,45µM,1.1µM,.,-
CCOC(=O)c1cnc(-c2ccccc2)nc1N1CCOCC1,-,-,-,-,-,-
O=C(NCCCN1CCCC1)c1ccc2c(Cl)c3c(nc2c1)CCCC3,-,-,79.4µM,-,-,-
COc1ccc(/C=C2\SC(=O)N(CCNC(=O)Cc3coc4cc(C)ccc34)C2=O)cc1OC,-,-,-,13µM,-,?
COc1ccccc1N1CCN(C(=O)/C=C/c2ccco2)CC1,-,-,-,-,-,-
CCOC(=O)CCc1n[nH]c(=O)[nH]c1=O,-,-,-,-,-,-
CCc1cc(=O)oc2cc(OCC(=O)N3CCC(C(=O)O)CC3)ccc12,-73,.,-,.,.,.
Cc1ccc(Cn2ncc(Cl)c(Cl)c2=O)cc1,-,-,-,-,-,-
CC(C)(C)OC(=O)NCc1ccc(NC(=O)c2nc[nH]c2C(=O)N[C@@H](Cc2ccccc2)C(=O)OCc2ccccc2)cc1,-,?,-,-,?,10µM
Cc1ccc(CN(C)C(=O)c2ccccc2Oc2ccccc2)o1,-,-,14µM,?,-,-
CCc1ccc(-n2c(CCC(=O)O)ccc2-c2cccs2)cc1,.,-,.,?,.,-
Cc1cccc(C2=NN(c3ccccc3)[C@H](CO)[C@H]2c2ccc(Cl)cc2)c1,-,11µM[quencher],-,?,.,?
NS(=O)(=O)c1ccc(N=NN2CCCCC2)cc1,-,-,-,-,-,-
O=C1[C@H]2[C@H]3[C@H](O)[C@H](O)C/C(=N/OC[C@@H](O)COCc4ccco4)[C@@H]3CC[C@@H]2C(=O)N1Cc1ccc2c(c1)OCO2,-,-[11.6 µM],-,-[11.5 µM],.,-[11.6 µM]
CC(Nc1cccc2ccccc12)C(=O)N/N=C/c1ccc([N+](=O)[O-])cc1 (stereo not given),-46,7.9µM[quencher],32µM,?,-,?
COc1ccc(S(=O)(=O)N(CC(=O)Nc2ccc(OC)cc2OC)c2ccc(Cl)cc2)cc1,.,?,.,-,.,?
O=C(NCc1nc(-c2ccc(C(F)(F)F)cc2)no1)Nc1ccc(OC(F)(F)F)cc1,-,-,-,.,-,7.94µM
CCOC(=O)CCc1c(C)c2ccc(O)cc2oc1=O,-39,-,-,-,?,-
COC(=O)c1c(-c2cccs2)csc1NC(=O)c1ccc(C(C)(C)C)cc1,.,-,.,25µM,.,22µM
CC1(C)SC2[C@@H](N=CN3CCCCCC3)C(=O)N2[C@H]1C(=O)O (stereo not given in full),.,.,-,.,.,.
CCCN(Cc1cc2ccc(C)cc2[nH]c1=O)C(=O)c1ccccn1,-32,-,?,-,?,-
COc1cccc(NC(=O)C2CCCN(S(=O)(=O)c3cn(C(C)C)cn3)C2)c1 (stereo not given),.,-,.,-,.,-
CCOC(=O)c1c(C)oc2c1c(C(c1ccccc1)N1CCOCC1)c(O)c1ccccc12 (stereo not given),-42,-,-,-,-,-
COc1ccc([N+](=O)[O-])cc1NC(=O)CSc1ccc2ccccc2c1,-,?,-,-,-,?
C=C1CCN(C(Cc2ccccc2)C(=O)Nc2ccc(OC)cc2)S(=O)(=O)c2ccccc21 (stereo not given),-,.,-,.,.,.
SMILES,FBPA coupling cs,Tau fluor counter,Sfp inh,Tau fibril ThT,KDM4E inh,Tau FP inhib
N#CC(C#N)=C1c2cc(S(=O)(=O)NCCO)ccc2-c2ccc(S(=O)(=O)NCCO)cc21,-,-,56µM,.,-,?
Cc1ccc(SCc2nc(-c3ccc(C(=O)NCC(C)c4ccccc4)cc3)oc2C)cc1 (stereo not given),.,-,.,-,.,-
Cc1ccccn1,.,.,-,.,.,.
Cc1ccc2oc(=O)c3cc(C(=O)N(Cc4ccccc4)C(C)C)sc3c2c1,.,-,.,-,.,-
COC(=O)c1ccc(COc2ccc(/C=C(\C#N)c3nc4ccccc4[nH]3)cc2OC)o1,-,?,-,?,22µM,?
CSc1sc(-c2n[nH]c(=S)n2C)c2c1C=CCC2,-33.7,-,50.1µM,.,?,-
O=c1c(-c2ccco2)[n+]([O-])c2ccccc2n1OCc1ccccc1[N+](=O)[O-],-,-,50µM,?,?,-
CS(=O)(=O)Nc1cccc(-c2cncnc2NCc2cccs2)c1,-,-,?,-,-,-
O=C(c1ccncc1)N1N=C(c2ccc(Cl)cc2)CC1c1ccccc1O (stereo not given),-,.,-,.,.,.
O=c1c2ccccc2nnn1CSc1nnc(COc2ccc(Cl)cc2)n1Cc1ccco1,.,-,-,-,-,-
N#CC(C#N)=C1c2cc(S(N)(=O)=O)ccc2-c2ccc(S(N)(=O)=O)cc21,-,-,40µM,?,-,-
COc1ccc(CCNc2nc3cc(OC)c(OC)cc3c3nc(-c4ccccc4)nn23)cc1OC,.,-,.,-,.,-
COc1cc(O)c(NC(C)=O)c2nonc12,-54,-,35µM,7.9µM,?,?
CCOc1ccc(N2C(=O)C(=O)/C(=C(/O)c3ccccc3)C2c2ccccc2[N+](=O)[O-])cc1 (stereo not given),-,-,?,?,-,-
Cc1cc(C)c2c(n1)SCCN2C(=O)Nc1ccc(C(=O)Nc2ccc(C(C)C)cc2)cc1,.,-,.,-,.,-
CC(=O)N1CCC2(CC1)CN(C(c1ccccc1)c1ccccc1)C2,-,.,-,.,.,.
Cc1ccc(C(=O)NNC(=O)C(C)Sc2nc(N)cc(N)n2)cc1 (stereo not given),-,-,-,-,-,-
COc1cc2c(cc1NC(=O)CCCN1C(=O)CCC1=O)oc1ccccc12,-,-,-,-,-,-
N#Cc1c(N)[nH]c(=S)c(C#N)c1-c1ccccc1,-,-,40µM,?,?,?
COc1cc(C(Nc2ccc3c(c2)OCO3)C(=O)NC2CCCCC2)cc(OC)c1OC (stereo not given),-,-,13µM,-,28µM,-
CCOc1ccc(-n2nc(CO)c(C(=O)NCc3cccs3)n2)cc1,.,-,.,-,.,?
CCOC(=O)c1cc2c(ccn2C)n1CC(=O)Nc1ccc(F)cc1,-,?,-,28µM,-,?
COc1ccc(NS(=O)(=O)c2cccc(C(=O)N/N=C/c3cn(-c4ccccc4)nc3-c3ccccc3)c2)cc1,-,-,-,-,-,?
Cc1c(C)n(CC(O)CNc2ccccc2)c2ccccc12 (stereo not given),-,?,-,?,18µM,?
C/C(Cn1nnc([N+](=O)[O-])n1)=N\NC(=O)c1ccc(Cl)c(Cl)c1,-43.4,-,-,?,-,-
SMILES,FBPA coupling cs,Tau fluor counter,Sfp inh,Tau fibril ThT,KDM4E inh,Tau FP inhib
OC(CNC1CCCc2ccccc21)COc1ccc2ccccc2c1 (stereo not given),-,-,-,-,?,-
COc1cccc(NC(=O)c2sc3nc(N4CCOCC4)c4c(c3c2N)CC(C)(C)OC4)c1,.,-,.,-,.,-
Cc1cnc(CNc2ccnc(-c3ccoc3)n2)cn1,-,.,?,.,.,.
O=S(=O)(Nc1ccc(-c2ccc(N3CCCC3)nn2)cc1)c1ccc(OC(F)(F)F)cc1,.,-,.,-,.,-
COC(=O)CCC(=O)c1oc2ccc(Cl)cc2c1NC(=O)CCCN1C(=O)c2ccccc2C1=O,-,-,35.5µM,-,-,-
C=CCOn1c(=O)c(-c2ccccc2)[n+]([O-])c2ccccc21,-,-,-,-,20µM,-
N=C1/C(=C\c2ccc(SCc3ccco3)o2)C(=O)N=C2SC=NN12,-,-,79.4µM,6.31µM,28.2µM,-

# Screening results: PubChem, National Center for Advancing Translational Sciences (NCATS)
